From the supplement of paper PMC11732987, “Enantioselective OTUD7B fragment discovery through chemoproteomics screening and high-throughput optimisation” (Communications Chemistry, 2025)

Tests used:
Assay in all cases: log2 ratio of Biotin-Ahx-Ub-VS probe labelling (fragment/DMSO); higher = less target engagement (more negative = stronger competition), active = hit call of the paper (q ≤ 0.05, log2 ratio ≤ -1)
Settings in all cases: compound concentration: 200 uM; treatment time: 3 h
USP19 = target: T1, USP19 (UniProt O94966)
T1 sequence (whole entry): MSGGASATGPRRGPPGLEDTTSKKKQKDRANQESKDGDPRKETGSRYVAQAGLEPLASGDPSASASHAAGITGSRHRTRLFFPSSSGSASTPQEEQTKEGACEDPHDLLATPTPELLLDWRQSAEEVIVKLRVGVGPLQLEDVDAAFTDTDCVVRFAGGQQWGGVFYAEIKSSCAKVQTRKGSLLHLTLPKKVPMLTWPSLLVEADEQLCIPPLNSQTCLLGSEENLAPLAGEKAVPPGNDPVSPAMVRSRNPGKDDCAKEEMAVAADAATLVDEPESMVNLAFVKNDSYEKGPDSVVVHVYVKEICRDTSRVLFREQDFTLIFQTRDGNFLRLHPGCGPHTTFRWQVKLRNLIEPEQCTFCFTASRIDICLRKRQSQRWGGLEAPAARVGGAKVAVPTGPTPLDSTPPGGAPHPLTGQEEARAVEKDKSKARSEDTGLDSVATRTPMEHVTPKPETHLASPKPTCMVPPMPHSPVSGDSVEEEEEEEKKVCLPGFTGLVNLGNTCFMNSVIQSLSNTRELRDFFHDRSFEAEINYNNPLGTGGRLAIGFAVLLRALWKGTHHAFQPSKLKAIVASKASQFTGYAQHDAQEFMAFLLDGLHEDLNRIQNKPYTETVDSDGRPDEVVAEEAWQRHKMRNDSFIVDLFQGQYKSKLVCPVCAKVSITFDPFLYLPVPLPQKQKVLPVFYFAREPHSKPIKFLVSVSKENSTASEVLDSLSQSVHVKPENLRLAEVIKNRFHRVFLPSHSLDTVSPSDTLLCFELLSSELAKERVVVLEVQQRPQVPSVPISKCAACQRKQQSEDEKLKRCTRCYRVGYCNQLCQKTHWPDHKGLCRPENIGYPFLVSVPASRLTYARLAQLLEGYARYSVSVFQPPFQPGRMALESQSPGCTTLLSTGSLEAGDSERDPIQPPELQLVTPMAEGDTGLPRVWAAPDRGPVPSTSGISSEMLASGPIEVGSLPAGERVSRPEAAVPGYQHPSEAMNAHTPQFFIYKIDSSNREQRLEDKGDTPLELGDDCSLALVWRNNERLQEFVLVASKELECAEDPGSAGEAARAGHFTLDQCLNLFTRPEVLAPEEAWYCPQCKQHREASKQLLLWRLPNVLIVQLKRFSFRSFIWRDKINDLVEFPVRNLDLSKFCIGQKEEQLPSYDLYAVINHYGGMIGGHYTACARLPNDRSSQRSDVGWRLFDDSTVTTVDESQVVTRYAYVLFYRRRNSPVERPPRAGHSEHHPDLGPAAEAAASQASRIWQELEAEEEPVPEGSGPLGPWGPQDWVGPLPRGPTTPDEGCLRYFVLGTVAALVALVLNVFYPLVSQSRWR
Outline: (§1)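 Fragment (200 µM) or vehicle was incubated for 3 h with triplicate HEK293T lysate samples of 495 µg, which were then treated with Biotin-Ahx-Ub-VS at 0.5 µM final for 1 h. Labelled DUBs were enriched on NeutrAvidin, digested with LysC and trypsin, and analysed by diaPASEF LC-MS/MS. Values are average log2 fragment/vehicle ratios from an unpaired t-test on global-median-normalised Spectronaut label-free quantities, using proteins with ≥2 unique peptides.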

USP22 = target: T2, USP22 (UniProt Q9UPT9)
T2 sequence (whole entry): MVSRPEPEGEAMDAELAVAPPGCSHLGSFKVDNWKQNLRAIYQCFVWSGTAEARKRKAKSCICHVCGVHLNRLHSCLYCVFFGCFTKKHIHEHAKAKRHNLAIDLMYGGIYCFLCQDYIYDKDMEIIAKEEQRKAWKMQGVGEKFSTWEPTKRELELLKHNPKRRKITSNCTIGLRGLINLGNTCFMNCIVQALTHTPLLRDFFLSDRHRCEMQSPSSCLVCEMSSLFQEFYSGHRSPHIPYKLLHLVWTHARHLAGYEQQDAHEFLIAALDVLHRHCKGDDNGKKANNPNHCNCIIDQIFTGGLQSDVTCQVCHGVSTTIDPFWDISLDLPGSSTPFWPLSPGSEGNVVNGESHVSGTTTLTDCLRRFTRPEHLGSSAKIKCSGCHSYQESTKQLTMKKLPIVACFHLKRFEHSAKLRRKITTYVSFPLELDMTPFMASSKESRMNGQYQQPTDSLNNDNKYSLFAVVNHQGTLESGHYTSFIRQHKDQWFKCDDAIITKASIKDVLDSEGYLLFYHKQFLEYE
Outline: as §1

USP24 = USP24 (UniProt Q9UPU5)
Sequence of USP24 (Q9UPU5 whole entry): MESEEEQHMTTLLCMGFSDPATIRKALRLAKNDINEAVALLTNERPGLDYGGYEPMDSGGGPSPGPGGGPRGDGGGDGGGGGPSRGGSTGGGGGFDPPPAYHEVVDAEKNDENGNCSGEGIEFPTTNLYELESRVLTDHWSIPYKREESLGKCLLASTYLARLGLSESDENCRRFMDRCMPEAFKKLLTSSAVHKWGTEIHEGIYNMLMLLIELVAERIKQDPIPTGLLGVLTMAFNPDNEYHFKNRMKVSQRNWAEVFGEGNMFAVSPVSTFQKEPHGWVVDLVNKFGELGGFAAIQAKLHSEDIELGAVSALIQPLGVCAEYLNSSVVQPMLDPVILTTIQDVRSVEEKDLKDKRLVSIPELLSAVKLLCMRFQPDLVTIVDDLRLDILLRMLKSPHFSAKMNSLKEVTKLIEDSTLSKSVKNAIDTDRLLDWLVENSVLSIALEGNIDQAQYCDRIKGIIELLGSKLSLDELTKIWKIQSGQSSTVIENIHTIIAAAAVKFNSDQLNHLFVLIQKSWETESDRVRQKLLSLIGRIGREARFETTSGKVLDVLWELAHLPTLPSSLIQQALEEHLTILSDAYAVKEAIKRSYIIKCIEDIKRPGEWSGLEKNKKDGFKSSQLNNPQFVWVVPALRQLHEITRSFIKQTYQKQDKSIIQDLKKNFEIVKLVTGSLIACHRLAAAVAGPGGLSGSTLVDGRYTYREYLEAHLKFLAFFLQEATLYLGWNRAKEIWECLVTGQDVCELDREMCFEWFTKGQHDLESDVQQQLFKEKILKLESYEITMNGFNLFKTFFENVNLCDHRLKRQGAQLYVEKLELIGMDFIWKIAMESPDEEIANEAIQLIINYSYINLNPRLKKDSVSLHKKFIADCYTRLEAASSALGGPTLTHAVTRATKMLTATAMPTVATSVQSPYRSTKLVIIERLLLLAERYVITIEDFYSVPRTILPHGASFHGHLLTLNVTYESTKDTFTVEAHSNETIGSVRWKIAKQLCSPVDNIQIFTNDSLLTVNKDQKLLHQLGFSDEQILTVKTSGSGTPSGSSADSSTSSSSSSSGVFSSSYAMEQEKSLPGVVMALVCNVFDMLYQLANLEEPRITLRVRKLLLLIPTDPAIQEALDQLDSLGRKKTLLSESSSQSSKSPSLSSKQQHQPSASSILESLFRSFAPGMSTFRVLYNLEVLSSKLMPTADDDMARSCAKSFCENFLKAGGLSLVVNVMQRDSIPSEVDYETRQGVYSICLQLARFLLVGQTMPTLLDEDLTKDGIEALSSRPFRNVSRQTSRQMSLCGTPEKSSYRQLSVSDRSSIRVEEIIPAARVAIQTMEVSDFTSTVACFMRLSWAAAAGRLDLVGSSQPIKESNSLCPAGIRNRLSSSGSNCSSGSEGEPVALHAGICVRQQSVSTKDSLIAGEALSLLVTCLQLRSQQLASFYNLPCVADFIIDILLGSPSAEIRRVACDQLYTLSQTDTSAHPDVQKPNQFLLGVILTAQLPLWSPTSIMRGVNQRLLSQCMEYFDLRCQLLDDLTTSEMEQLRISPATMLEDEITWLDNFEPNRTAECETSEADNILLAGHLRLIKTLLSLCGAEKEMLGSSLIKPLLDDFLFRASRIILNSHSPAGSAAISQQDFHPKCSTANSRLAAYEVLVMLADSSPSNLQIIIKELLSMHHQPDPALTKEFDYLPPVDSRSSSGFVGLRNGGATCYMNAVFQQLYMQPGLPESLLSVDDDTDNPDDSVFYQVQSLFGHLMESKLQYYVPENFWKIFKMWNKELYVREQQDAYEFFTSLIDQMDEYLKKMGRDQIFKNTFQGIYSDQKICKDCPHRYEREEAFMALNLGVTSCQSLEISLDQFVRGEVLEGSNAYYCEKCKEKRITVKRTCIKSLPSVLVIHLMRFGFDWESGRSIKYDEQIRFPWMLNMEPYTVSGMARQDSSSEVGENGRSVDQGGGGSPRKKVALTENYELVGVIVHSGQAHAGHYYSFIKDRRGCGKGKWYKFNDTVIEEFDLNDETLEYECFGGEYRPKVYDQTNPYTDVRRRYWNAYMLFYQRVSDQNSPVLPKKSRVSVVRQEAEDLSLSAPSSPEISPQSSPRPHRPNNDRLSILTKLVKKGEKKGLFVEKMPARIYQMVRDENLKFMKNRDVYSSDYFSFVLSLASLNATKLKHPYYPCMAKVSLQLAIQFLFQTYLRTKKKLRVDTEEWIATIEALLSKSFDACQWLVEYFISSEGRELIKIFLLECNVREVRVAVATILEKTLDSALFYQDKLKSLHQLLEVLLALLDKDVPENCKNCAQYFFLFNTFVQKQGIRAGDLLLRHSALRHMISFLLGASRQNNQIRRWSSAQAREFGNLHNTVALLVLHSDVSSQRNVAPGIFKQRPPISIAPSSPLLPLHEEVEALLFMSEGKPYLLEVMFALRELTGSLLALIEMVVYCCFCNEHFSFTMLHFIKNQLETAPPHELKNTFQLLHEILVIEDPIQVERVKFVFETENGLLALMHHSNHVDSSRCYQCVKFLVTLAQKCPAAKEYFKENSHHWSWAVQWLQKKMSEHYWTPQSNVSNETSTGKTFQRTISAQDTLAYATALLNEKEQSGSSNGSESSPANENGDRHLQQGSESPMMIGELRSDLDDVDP
Outline: as §1

USP25 = target: T3, USP25 (UniProt Q9UHP3)
T3 sequence (whole entry): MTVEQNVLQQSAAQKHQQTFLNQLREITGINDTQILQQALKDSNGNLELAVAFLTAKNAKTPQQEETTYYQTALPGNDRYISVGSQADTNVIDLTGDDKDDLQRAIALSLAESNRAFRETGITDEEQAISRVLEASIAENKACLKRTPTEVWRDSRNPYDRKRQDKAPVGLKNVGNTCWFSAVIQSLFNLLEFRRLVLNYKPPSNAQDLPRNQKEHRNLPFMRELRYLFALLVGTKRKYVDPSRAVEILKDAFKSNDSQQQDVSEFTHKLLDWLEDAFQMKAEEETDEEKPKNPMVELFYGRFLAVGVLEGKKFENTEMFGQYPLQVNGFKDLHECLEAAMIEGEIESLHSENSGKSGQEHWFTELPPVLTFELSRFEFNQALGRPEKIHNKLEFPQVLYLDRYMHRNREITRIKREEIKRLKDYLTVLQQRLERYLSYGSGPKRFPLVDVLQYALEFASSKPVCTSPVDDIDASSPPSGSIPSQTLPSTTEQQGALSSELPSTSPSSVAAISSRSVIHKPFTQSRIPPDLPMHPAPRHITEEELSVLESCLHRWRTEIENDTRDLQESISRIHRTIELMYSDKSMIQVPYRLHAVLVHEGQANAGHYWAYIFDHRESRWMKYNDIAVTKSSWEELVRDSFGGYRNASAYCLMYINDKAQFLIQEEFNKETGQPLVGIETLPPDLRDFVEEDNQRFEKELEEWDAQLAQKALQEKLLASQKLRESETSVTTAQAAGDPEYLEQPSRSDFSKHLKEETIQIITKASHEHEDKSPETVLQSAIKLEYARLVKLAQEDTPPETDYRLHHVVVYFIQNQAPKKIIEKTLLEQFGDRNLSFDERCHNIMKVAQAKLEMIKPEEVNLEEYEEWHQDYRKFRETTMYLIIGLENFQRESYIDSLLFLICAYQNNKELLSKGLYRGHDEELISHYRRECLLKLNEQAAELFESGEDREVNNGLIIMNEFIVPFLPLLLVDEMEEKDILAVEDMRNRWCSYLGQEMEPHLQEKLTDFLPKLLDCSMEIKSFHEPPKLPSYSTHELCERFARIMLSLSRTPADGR
Outline: as §1

USP28 = target: T4, USP28 (UniProt Q96RU2)
T4 sequence (whole entry): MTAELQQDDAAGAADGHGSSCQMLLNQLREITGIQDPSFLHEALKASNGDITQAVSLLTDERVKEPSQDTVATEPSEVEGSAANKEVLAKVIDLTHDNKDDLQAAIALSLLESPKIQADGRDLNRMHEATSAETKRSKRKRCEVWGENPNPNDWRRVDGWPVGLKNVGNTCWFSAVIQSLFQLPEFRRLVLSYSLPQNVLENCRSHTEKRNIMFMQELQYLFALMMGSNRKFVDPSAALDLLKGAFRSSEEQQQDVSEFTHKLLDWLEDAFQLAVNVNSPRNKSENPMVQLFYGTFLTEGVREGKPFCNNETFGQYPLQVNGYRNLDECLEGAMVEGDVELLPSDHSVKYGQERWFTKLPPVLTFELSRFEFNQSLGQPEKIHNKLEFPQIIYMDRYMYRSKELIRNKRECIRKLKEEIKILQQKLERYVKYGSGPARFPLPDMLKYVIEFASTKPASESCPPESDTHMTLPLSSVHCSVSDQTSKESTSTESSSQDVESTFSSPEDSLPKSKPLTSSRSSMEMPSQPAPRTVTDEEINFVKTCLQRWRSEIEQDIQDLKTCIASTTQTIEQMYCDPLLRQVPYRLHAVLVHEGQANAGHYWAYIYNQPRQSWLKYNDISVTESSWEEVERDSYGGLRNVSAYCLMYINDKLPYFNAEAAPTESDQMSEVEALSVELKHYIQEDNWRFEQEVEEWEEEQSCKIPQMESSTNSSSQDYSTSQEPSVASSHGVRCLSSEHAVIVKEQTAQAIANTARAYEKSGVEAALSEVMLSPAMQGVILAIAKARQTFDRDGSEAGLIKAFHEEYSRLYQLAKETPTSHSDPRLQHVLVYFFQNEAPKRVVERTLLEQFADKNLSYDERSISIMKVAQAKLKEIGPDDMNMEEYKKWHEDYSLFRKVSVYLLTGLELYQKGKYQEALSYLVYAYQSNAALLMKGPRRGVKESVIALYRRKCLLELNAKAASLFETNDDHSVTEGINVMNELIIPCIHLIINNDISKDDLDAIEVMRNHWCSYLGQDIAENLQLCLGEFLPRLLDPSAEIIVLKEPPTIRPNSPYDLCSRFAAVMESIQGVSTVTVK
Outline: as §1

Measured: log2 ratio of Biotin-Ahx-Ub-VS probe labelling

O=C(CCl)NCCc1ccc(F)cc1
inactive: USP19 -0.131 | USP22 0.0853 | USP24 -0.0496 | USP25 -0.326 | USP28 -0.328
